± gives the standard deviation of the averaged measurements.
Assays:
MDA-MB-231 [1] = assay: cell viability relative to vehicle unstimulated control (fraction); higher = more viable cells; conditions: pre-treatment time: 18 h then 24 h IFNg/TNF
MDA-MB-231 [2] = assay: kynurenine production, fold change vs DMSO IFNg/TNF control; higher = more kynurenine produced (less inhibition); conditions: pre-treatment time: 18 h then 24 h IFNg/TNF
Procedure, shortened: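 After trichloroacetic acid and p-dimethylaminobenzaldehyde treatment, supernatants were read at 492 nm, with 0–100 μM standards. These came from MDA-MB-231 cells (7 × 10^4/well, 96-well plates) pre-treated 18 h with natural products in 0.1% DMSO and then exposed 24 h to IFNγ (1 U/ml) and TNF (6.25 ng/ml) at 37°C. Values for kynurenine production are fold changes over same-plate cytokine-stimulated vehicle wells, averaged over duplicate plates in the first screening round.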
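For cell viability relative to vehicle unstimulated control in this document: viability of the cells left after supernatant collection, read with Deep Blue dye added for 4 h, as absorbance at 570 nm minus 600 nm.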

CC(CC(=O)C[C@@H](C)[C@H]1CC(=O)[C@@]2(C)C3=C(C(=O)[C@@H](O)[C@]12C)[C@@]1(C)CC[C@H](O)C(C)(C)[C@@H]1C[C@@H]3O)C(=O)O (stereo partly specified) [Ganoderic acid G] (compound dose: 10 uM)
cell viability (MDA-MB-231 [1]): 1.1 ± 0.058 | kynurenine production (MDA-MB-231 [2]): 0.973 ± 0.16

C[C@@H]1O[C@@H](O[C@@H]2[C@H](O)[C@@H](O)[C@H](O[C@H]3CC[C@@]4(C)C(CC[C@]5(C)C4C=C[C@]46OC[C@@]7(CCC(C)(C)CC74)[C@@H](O)C[C@]65C)C3(C)C)O[C@@H]2CO[C@@H]2O[C@H](CO)[C@@H](O)[C@H](O)[C@H]2O)[C@H](O)[C@H](O)[C@H]1O (stereo partly specified) [Saikosaponin C] (compound dose: 10 uM)
cell viability (MDA-MB-231 [1]): 0.928 ± 0.063 | kynurenine production (MDA-MB-231 [2]): 1.13 ± 0.18

COc1cc2c(cc1O)C(Cc1ccc(O)cc1)NCC2 (stereo unspecified) [Coclaurine] (compound dose: 10 uM)
cell viability (MDA-MB-231 [1]): 0.988 ± 0.044 | kynurenine production (MDA-MB-231 [2]): 1.04 ± 0.062

CC[C@@H](C(=O)[C@@H](C)[C@@H](O)[C@H](C)CCc1ccc(C)c(O)c1C(=O)O)[C@H]1O[C@](CC)([C@H]2CC[C@](O)(CC)[C@H](C)O2)C[C@@H]1C [Lasalocid (sodium)] (compound dose: 10 uM)
cell viability (MDA-MB-231 [1]): 0.865 ± 0.04 | kynurenine production (MDA-MB-231 [2]): 0.37 ± 0.0038

CC(C)=CCC[C@](C)(O[C@@H]1O[C@H](CO)[C@@H](O)[C@H](O)[C@H]1O)[C@H]1CC[C@]2(C)[C@@H]1[C@H](O)C[C@@H]1[C@@]3(C)CC[C@H](O[C@@H]4O[C@H](CO)[C@@H](O)[C@H](O)[C@H]4O[C@@H]4O[C@H](CO)[C@@H](O)[C@H](O)[C@H]4O)C(C)(C)[C@@H]3CC[C@]12C [Ginsenoside Rd] (compound dose: 10 uM)
cell viability (MDA-MB-231 [1]): 1 ± 0.022 | kynurenine production (MDA-MB-231 [2]): 0.778 ± 0.17

C=C(C)[C@H]1CC=C(C)C(=O)C1 [D(+)-carvone] (compound dose: 10 uM)
cell viability (MDA-MB-231 [1]): 1 ± 0.026 | kynurenine production (MDA-MB-231 [2]): 0.864 ± 0.022

CC1OC(OC2C(OC3CCC4(C)C(CCC5(C)C4CC=C4C6CC(C)(C)CCC6(C(=O)OC6OC(COC7OC(CO)C(O)C(O)C7O)C(O)C(O)C6O)CCC45C)C3(C)CO)OCC(O)C2O)C(O)C(O)C1O (stereo unspecified) [Dipsacoside B] (compound dose: 10 uM)
cell viability (MDA-MB-231 [1]): 0.976 ± 0.042 | kynurenine production (MDA-MB-231 [2]): 0.861 ± 0.32

CC(C)=CCC[C@](C)(O[C@@H]1O[C@H](CO)[C@@H](O)[C@H](O)[C@H]1O)[C@H]1CC[C@]2(C)[C@@H]1[C@H](O)C[C@@H]1[C@@]3(C)CC[C@H](O)C(C)(C)[C@@H]3[C@@H](O)C[C@]12C [Ginsenoside F1] (compound dose: 10 uM)
cell viability (MDA-MB-231 [1]): 0.982 ± 0.05 | kynurenine production (MDA-MB-231 [2]): 1.13 ± 0.066

CC(=O)OCc1cocc2c(C=O)ccc1-2 [Baldrinal] (compound dose: 10 uM)
cell viability (MDA-MB-231 [1]): 1.006 ± 0.006 | kynurenine production (MDA-MB-231 [2]): 0.785 ± 0.064

C=C(C=O)[C@H]1CC[C@H](C)[C@H]1C=O [dolichodial] (compound dose: 10 uM)
cell viability (MDA-MB-231 [1]): 1 ± 0.032 | kynurenine production (MDA-MB-231 [2]): 0.897 ± 0.018

CC1(C)CC[C@]2(C(=O)O)CC[C@]3(C)C(=CC[C@@H]4[C@@]5(C)CC[C@H](O)C(C)(C)[C@@H]5CC[C@]43C)[C@@H]2C1 [Oleanolic Acid] (compound dose: 10 uM)
cell viability (MDA-MB-231 [1]): 0.984 ± 0.035 | kynurenine production (MDA-MB-231 [2]): 0.778 ± 0.07

CC1(C)CCC[C@](C)([C@H]2CC[C@]3(C)[C@@H]2[C@H](O)C[C@@H]2[C@@]4(C)CC[C@H](O)C(C)(C)[C@@H]4[C@@H](O)C[C@]23C)O1 [Panaxatriol] (compound dose: 10 uM)
cell viability (MDA-MB-231 [1]): 0.926 ± 0.025 | kynurenine production (MDA-MB-231 [2]): 0.846 ± 0.073

O=C1C[C@@H](O[C@@H]2O[C@H](CO)[C@@H](O)[C@H](O)[C@H]2O)CO1 [Kinsenoside] (compound dose: 10 uM)
cell viability (MDA-MB-231 [1]): 0.971 ± 0.18 | kynurenine production (MDA-MB-231 [2]): 1.01 ± 0.34

CC1(C)CC[C@]2(C(=O)O[C@@H]3O[C@H](CO[C@@H]4O[C@H](CO)[C@@H](O)[C@H](O)[C@H]4O)[C@@H](O)[C@H](O)[C@H]3O)CC[C@]3(C)C(=CC[C@@H]4[C@@]5(C)CC[C@H](O[C@@H]6OC[C@H](O)[C@H](O)[C@H]6O)[C@@](C)(CO)[C@@H]5CC[C@]43C)[C@@H]2C1 [Asperosaponin VI] (compound dose: 10 uM)
cell viability (MDA-MB-231 [1]): 0.9877 ± 0.0023 | kynurenine production (MDA-MB-231 [2]): 0.748 ± 0.087

C[C@@H]1O[C@@H](O[C@H]2[C@H](O[C@H]3[C@H](O[C@H]4CC[C@]5(C)[C@H]6CC=C7[C@@H]8CC(C)(C)CC[C@]8(C(=O)O)CC[C@@]7(C)[C@]6(C)CC[C@H]5C4(C)C)OC[C@H](O)[C@@H]3O)O[C@H](CO)[C@@H](O)[C@@H]2O)[C@H](O)[C@H](O)[C@H]1O [Raddeanin A] (compound dose: 10 uM)
cell viability (MDA-MB-231 [1]): 0.0234 ± 0.033 | kynurenine production (MDA-MB-231 [2]): 0.116 ± 0.011

C=C1C(=O)O[C@@H]2/C=C(\C)C[C@@H]3C=C(C[C@H](OC(=O)/C(C)=C\C)[C@@H]12)C(=O)O3 [Scabertopin] (compound dose: 10 uM)
cell viability (MDA-MB-231 [1]): 0.873 ± 0.022 | kynurenine production (MDA-MB-231 [2]): 0.182 ± 0.087

CC1CCC(C(C)C)C(O)C1 (single isomer, unassigned; (-)) [(-)-Menthol] (compound dose: 10 uM)
cell viability (MDA-MB-231 [1]): 0.899 ± 0.076 | kynurenine production (MDA-MB-231 [2]): 0.988 ± 0.27

CC(C)=CCC[C@](C)(O)[C@@H]1CC=C(C)CC1 [alpha-Bisabolol] (compound dose: 10 uM)
cell viability (MDA-MB-231 [1]): 0.9925 ± 0.0046 | kynurenine production (MDA-MB-231 [2]): 0.79 ± 0.15

C=C1[C@H](OC(C)=O)[C@@H](O)[C@@H](OC(=O)c2cccnc2)C(C)(C)/C=C/[C@H](C)[C@H](OC(C)=O)[C@@]2(O)C[C@@](C)(OC(C)=O)[C@H](OC(=O)c3ccccc3)[C@@H]2[C@H]1OC(C)=O [Jatrophane 5] (compound dose: 10 uM)
cell viability (MDA-MB-231 [1]): 1.12 ± 0.027 | kynurenine production (MDA-MB-231 [2]): 0.90473 ± 0.00055

C/C=C(/C)C(=O)O[C@H]1[C@H](OC(C)=O)[C@@]2(CO)C(CC1(C)C)C1=CCC3[C@@]4(C)CCC(O[C@@H]5O[C@H](C(=O)O)[C@@H](O[C@@H]6O[C@H](CO)[C@@H](O)[C@H](O)[C@H]6O)[C@H](O)[C@H]5O[C@@H]5O[C@H](CO)[C@@H](O)[C@H](O)[C@H]5O)[C@](C)(CO)C4CC[C@@]3(C)[C@]1(C)C[C@H]2O.C/C=C(\C)C(=O)O[C@H]1[C@H](OC(C)=O)[C@@]2(CO)C(CC1(C)C)C1=CCC3[C@@]4(C)CCC(O[C@@H]5O[C@H](C(=O)O)[C@@H](O[C@@H]6O[C@H](CO)[C@@H](O)[C@H](O)[C@H]6O)[C@H](O)[C@H]5O[C@@H]5O[C@H](CO)[C@@H](O)[C@H](O)[C@H]5O)[C@](C)(CO)C4CC[C@@]3(C)[C@]1(C)C[C@H]2O (stereo partly specified) [Escin] (compound dose: 10 uM)
cell viability (MDA-MB-231 [1]): 0.911 ± 0.11 | kynurenine production (MDA-MB-231 [2]): 1.14 ± 0.1

CC1(C)[C@@H](O)CC[C@]2(C)[C@H]3C(=O)C=C4[C@H]5C[C@@](C)(C(=O)O)CC[C@]5(C)CC[C@@]4(C)[C@]3(C)CC[C@@H]12 [18α-Glycyrrhetinic acid] (compound dose: 10 uM)
cell viability (MDA-MB-231 [1]): 1.06 ± 0.11 | kynurenine production (MDA-MB-231 [2]): 0.943 ± 0.14

O=c1c(O)c(-c2ccc(O)c(O)c2)oc2cc(O)cc(O)c12 [Quercetin] (compound dose: 10 uM)
cell viability (MDA-MB-231 [1]): 0.974 ± 0.095 | kynurenine production (MDA-MB-231 [2]): 0.738 ± 0.2

CC(C)=CCC[C@](C)(O[C@@H]1O[C@H](CO)[C@@H](O)[C@H](O)[C@H]1O)[C@H]1CC[C@]2(C)[C@@H]1[C@H](O)C[C@@H]1[C@@]3(C)CC[C@H](O)C(C)(C)[C@@H]3[C@@H](O[C@@H]3O[C@H](CO)[C@@H](O)[C@H](O)[C@H]3O[C@@H]3OC[C@@H](O)[C@H](O)[C@H]3O)C[C@]12C [Notoginsenoside R1] (compound dose: 10 uM)
cell viability (MDA-MB-231 [1]): 0.909 ± 0.066 | kynurenine production (MDA-MB-231 [2]): 1 ± 0.038

C=C(C)[C@@H]1CC[C@]2(C(=O)O)CC[C@]3(C)[C@H](CC[C@@H]4[C@@]5(C)CC[C@H](OC(=O)CC(C)(C)C(=O)O)C(C)(C)[C@@H]5CC[C@]43C)[C@@H]12 [Bevirimat] (compound dose: 10 uM)
cell viability (MDA-MB-231 [1]): 1.018 ± 0.0069 | kynurenine production (MDA-MB-231 [2]): 0.778 ± 0.15

C=C(C)[C@@H]1CC[C@]2(C(=O)O)CC[C@]3(C)[C@H](CC[C@@H]4[C@@]5(C)CC[C@H](O[C@@H]6OC[C@H](O)[C@H](O)[C@H]6O[C@@H]6O[C@@H](C)[C@H](O)[C@@H](O)[C@H]6O)[C@@](C)(CO)[C@@H]5CC[C@]43C)[C@@H]12 [Pulchinenoside A] (compound dose: 10 uM)
cell viability (MDA-MB-231 [1]): 1.04 ± 0.051 | kynurenine production (MDA-MB-231 [2]): 0.878 ± 0.057

CC(=O)O[C@H]1CC(=O)OC(C)(C)[C@@H]2CC(=O)[C@]3(C)[C@H](CC[C@@]4(C)[C@@H](c5ccoc5)OC(=O)[C@H]5O[C@]543)[C@@]12C [Nomilin] (compound dose: 10 uM)
cell viability (MDA-MB-231 [1]): 1.03 ± 0.023 | kynurenine production (MDA-MB-231 [2]): 0.942 ± 0.087

C/C1=C\CC/C(C)=C/C2C(CC/C(C)=C/CC1)C2(C)C (stereo unspecified) [Casbene] (compound dose: 10 uM)
cell viability (MDA-MB-231 [1]): 1.11 ± 0.042 | kynurenine production (MDA-MB-231 [2]): 0.871 ± 0.056

Cc1cc(O)c2c(c1)C(=O)c1cc(O)cc(O[C@@H]3O[C@H](CO)[C@@H](O)[C@H](O)[C@H]3O)c1C2=O [Emodin-8-glucoside] (compound dose: 10 uM)
cell viability (MDA-MB-231 [1]): 0.9845 ± 0.0046 | kynurenine production (MDA-MB-231 [2]): 0.872 ± 0.14

CC1=CCC(O)(C(C)C)CC1 (stereo unspecified) [Terpineol] (compound dose: 10 uM)
cell viability (MDA-MB-231 [1]): 0.969 ± 0.087 | kynurenine production (MDA-MB-231 [2]): 0.885 ± 0.087

OCC1=C[C@@H](O)[C@@H]2C=CO[C@@H](O[C@@H]3O[C@H](CO)[C@@H](O)[C@H](O)[C@H]3O)[C@H]12 [Aucubin] (compound dose: 10 uM)
cell viability (MDA-MB-231 [1]): 1.01 ± 0.02 | kynurenine production (MDA-MB-231 [2]): 0.87 ± 0.041

O=c1cc(-c2ccc(O)cc2)oc2cc(O)cc(O)c12 [Apigenin] (compound dose: 10 uM)
cell viability (MDA-MB-231 [1]): 0.96 ± 0.053 | kynurenine production (MDA-MB-231 [2]): 0.806 ± 0.026

C=C(C)C1CC=C(C)[C@@H](O)C1 (single isomer, unassigned; (-)) [(-)-carveol (mixed)] (compound dose: 10 uM)
cell viability (MDA-MB-231 [1]): 0.985 ± 0.086 | kynurenine production (MDA-MB-231 [2]): 1.02 ± 0.019

O=c1ccn2c(n1)O[C@H]1[C@H](O)[C@@H](CO)O[C@H]12 [2,2'-Anhydrouridine] (compound dose: 10 uM)
cell viability (MDA-MB-231 [1]): 0.906 ± 0.036 | kynurenine production (MDA-MB-231 [2]): 0.923 ± 0.092
